Test results as given in PMC5540273 (PLoS ONE, 2017).
Several values for one entry are separate records, joined by “and”; a condition that tells them apart may be missing. Identical values can stand only once. Like-named read-outs stand apart in the source and are kept apart here.

Tests used:
[1] = test system: GRK4; conditions: concentration: 1 μM, replicates: in singlicate; n = 1
[2] = test system: GRK7; conditions: concentration: 1 μM, replicates: in singlicate; n = 1
[3] = test system: GSK3A; conditions: concentration: 1 μM, replicates: in singlicate, n = 1
[4] = test system: GSK3B; conditions: concentration: 1 μM, replicates: in singlicate, n = 1
[5] = test system: T1, HASPIN; conditions: concentration: 1 μM, replicates: in singlicate, n = 1
T1 construct: gene GSG2

[6] = test system: HCK; conditions: concentration: 1 μM, replicates: in singlicate, n = 1
[7] = test system: HIPK1; conditions: concentration: 1 μM, replicates: in singlicate; n = 1
[8] = test system: HIPK2; conditions: concentration: 1 μM, replicates: in singlicate, n = 1
[9] = test system: HIPK3; conditions: concentration: 1 μM, replicates: in singlicate, n = 1
[10] = test system: HIPK4; conditions: concentration: 1 μM, replicates: in singlicate, n = 1
[11] = test system: HPK1; conditions: concentration: 1 μM, replicates: in singlicate; n = 1
[12] = test system: HUNK; conditions: concentration: 1 μM, replicates: in singlicate, n = 1
[13] = test system: ICK; conditions: concentration: 1 μM, replicates: in singlicate, n = 1
[14] = test system: IGF1R; conditions: concentration: 1 μM, replicates: in singlicate, n = 1
[15] = test system: T2, IKK-alpha; conditions: concentration: 1 μM, replicates: in singlicate, n = 1
T2 construct: gene CHUK

[16] = test system: T3, IKK-beta; conditions: concentration: 1 μM, replicates: in singlicate, n = 1
T3 construct: gene IKBKB

[17] = test system: T4, IKK-epsilon; conditions: concentration: 1 μM, replicates: in singlicate, n = 1
T4 construct: gene IKBKE

[18] = test system: INSRR; conditions: concentration: 1 μM, replicates: in singlicate; n = 1
[19] = test system: INSR; conditions: concentration: 1 μM, replicates: in singlicate, n = 1
[20] = test system: IRAK1; conditions: concentration: 1 μM, replicates: in singlicate, n = 1
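Note: KINOMEscan kinase panel screen.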

Structure (SMILES): CN1c2ccc(NCc3ccc(F)cc3)cc2-c2c(cnn2C)S1(=O)=O
- %Inh [1]: 0%
- %Inh [2]: 0%
- %Inh [3]: 22%
- %Inh [4]: 0%
- %Inh [5]: 37%
- %Inh [6]: 8%
- %Inh [7]: 6%
- %Inh [8]: 0%
- %Inh [9]: 0%
- %Inh [10]: 0%
- %Inh [11]: 26%
- %Inh [12]: 52%
- %Inh [13]: 0%
- %Inh [14]: 0%
- %Inh [15]: 0%
- %Inh [16]: 0%
- %Inh [17]: 0%
- %Inh [18]: 16%
- %Inh [19]: 0%
- %Inh [20]: 0%

Structure (SMILES): N#Cc1ccc(-c2cc(-c3c[nH]nc3-c3ccccn3)ccn2)cc1 [GW693028]
- %Inh [1]: 3%
- %Inh [2]: 0%
- %Inh [3]: 12%
- %Inh [4]: 4%
- %Inh [5]: 0%
- %Inh [6]: 0%
- %Inh [7]: 0%
- %Inh [8]: 0%
- %Inh [9]: 0%
- %Inh [10]: 0%
- %Inh [11]: 38%
- %Inh [12]: 0%
- %Inh [13]: 11%
- %Inh [14]: 22%
- %Inh [15]: 25%
- %Inh [16]: 19%
- %Inh [17]: 0%
- %Inh [18]: 0%
- %Inh [19]: 1%
- %Inh [20]: 39%

Structure (SMILES): CN(C(=O)c1ccc(-c2cc(-c3c[nH]nc3-c3ccccn3)ccn2)cc1)C1CCOCC1 [GW810083]
- %Inh [1]: 4%
- %Inh [2]: 0%
- %Inh [3]: 0%
- %Inh [4]: 4%
- %Inh [5]: 0%
- %Inh [6]: 0%
- %Inh [7]: 22%
- %Inh [8]: 25%
- %Inh [9]: 0%
- %Inh [10]: 0%
- %Inh [11]: 30%
- %Inh [12]: 0%
- %Inh [13]: 78%
- %Inh [14]: 0%
- %Inh [15]: 0%
- %Inh [16]: 0%
- %Inh [17]: 0%
- %Inh [18]: 0%
- %Inh [19]: 0%
- %Inh [20]: 0%

Structure (SMILES): Cn1cc(-c2ccc3c(c2)CCN3C(=O)Cc2ccccc2Cl)c2c(N)ncnc21 [GSK2608885]
- %Inh [1]: 0%
- %Inh [2]: 0%
- %Inh [3]: 0%
- %Inh [4]: 9%
- %Inh [5]: 0%
- %Inh [6]: 99.4%
- %Inh [7]: 0%
- %Inh [8]: 0%
- %Inh [9]: 14%
- %Inh [10]: 36%
- %Inh [11]: 64%
- %Inh [12]: 7%
- %Inh [13]: 5%
- %Inh [14]: 95.5%
- %Inh [15]: 0%
- %Inh [16]: 0%
- %Inh [17]: 37%
- %Inh [18]: 90.5%
- %Inh [19]: 48%
- %Inh [20]: 0%

Structure (SMILES): Fc1ccc(-c2ncn(CCCN3CCOCC3)c2-c2cccnc2)cc1 [SB-211743]
- %Inh [1]: 14%
- %Inh [2]: 0%
- %Inh [3]: 24%
- %Inh [4]: 20%
- %Inh [5]: 41%
- %Inh [6]: 34%
- %Inh [7]: 38%
- %Inh [8]: 0%
- %Inh [9]: 18%
- %Inh [10]: 4%
- %Inh [11]: 0%
- %Inh [12]: 44%
- %Inh [13]: 0%
- %Inh [14]: 0%
- %Inh [15]: 0%
- %Inh [16]: 0%
- %Inh [17]: 6%
- %Inh [18]: 8%
- %Inh [19]: 4%
- %Inh [20]: 0%

Structure (SMILES): N#Cc1c(N2CCOCC2)sc(-c2ccn[nH]2)c1-c1ccc(Cl)cc1
- %Inh [1]: 0%
- %Inh [2]: 26%
- %Inh [3]: 0%
- %Inh [4]: 0%
- %Inh [5]: 6%
- %Inh [6]: 28%
- %Inh [7]: 26%
- %Inh [8]: 16%
- %Inh [9]: 28%
- %Inh [10]: 0%
- %Inh [11]: 0%
- %Inh [12]: 16%
- %Inh [13]: 24%
- %Inh [14]: 0%
- %Inh [15]: 10%
- %Inh [16]: 25%
- %Inh [17]: 0%
- %Inh [18]: 0%
- %Inh [19]: 0%
- %Inh [20]: 20%

Structure (SMILES): Cc1nnc(-c2ccc3occ(-c4ccc(C(C)O)cc4)c3c2)o1 (centres unmarked)
- %Inh [1]: 1%
- %Inh [2]: 11%
- %Inh [3]: 73%
- %Inh [4]: 19%
- %Inh [5]: 29%
- %Inh [6]: 6%
- %Inh [7]: 67%
- %Inh [8]: 56%
- %Inh [9]: 41%
- %Inh [10]: 33%
- %Inh [11]: 0%
- %Inh [12]: 0%
- %Inh [13]: 0%
- %Inh [14]: 9%
- %Inh [15]: 0%
- %Inh [16]: 2%
- %Inh [17]: 3%
- %Inh [18]: 6%
- %Inh [19]: 11%
- %Inh [20]: 31%

Structure (SMILES): CC(C)(CN)c1nc(-c2ccc(Cl)c(O)c2)c(-c2ccncc2)[nH]1.O=C(O)C(F)(F)F [SB-477794]
- %Inh [1]: 0%
- %Inh [2]: 0%
- %Inh ([3]; 1 µM): 49% and 58%
- %Inh ([4]; 1 µM): 29% and 14%
- %Inh ([5]; 1 µM): 58% and 57%
- %Inh ([6]; 1 µM): 96.6% and 96%
- %Inh [7]: 0%
- %Inh ([8]; 1 µM): 1% and 37%
- %Inh ([9]; 1 µM): 20% and 4%
- %Inh ([10]; 1 µM): 0% and 13%
- %Inh [11]: 46%
- %Inh ([12]; 1 µM): 0% and 16%
- %Inh ([13]; 1 µM): 23% and 0%
- %Inh ([14]; 1 µM): 0% and 9%
- %Inh ([15]; 1 µM): 64% and 34%
- %Inh ([16]; 1 µM): 33% and 0%
- %Inh ([17]; 1 µM): 10% and 6%
- %Inh [18]: 0%
- %Inh ([19]; 1 µM): 23% and 0%
- %Inh ([20]; 1 µM): 62% and 44%

Structure (SMILES): Cc1c(Cn2c(C)nn3c(=O)cc(N4CCOC(C)C4)nc23)cccc1C(F)(F)F (centres unmarked) [GSK2344444]
- %Inh [1]: 0%
- %Inh [2]: 0%
- %Inh [3]: 0%
- %Inh [4]: 10%
- %Inh [5]: 0%
- %Inh [6]: 0%
- %Inh [7]: 0%
- %Inh [8]: 0%
- %Inh [9]: 7%
- %Inh [10]: 0%
- %Inh [11]: 9%
- %Inh [12]: 0%
- %Inh [13]: 0%
- %Inh [14]: 7%
- %Inh [15]: 12%
- %Inh [16]: 18%
- %Inh [17]: 5%
- %Inh [18]: 3%
- %Inh [19]: 17%
- %Inh [20]: 0%

Structure (SMILES): Nc1nc(-c2ccc3c(N)n[nH]c3c2)cc(N2CCCC2)n1 [GSK2227430]
- %Inh [1]: 0%
- %Inh [2]: 0%
- %Inh [3]: 0%
- %Inh [4]: 0%
- %Inh [5]: 0%
- %Inh [6]: 0%
- %Inh [7]: 5%
- %Inh [8]: 0%
- %Inh [9]: 0%
- %Inh [10]: 0%
- %Inh [11]: 39%
- %Inh [12]: 0%
- %Inh [13]: 0%
- %Inh [14]: 0%
- %Inh [15]: 0%
- %Inh [16]: 0%
- %Inh [17]: 40%
- %Inh [18]: 0%
- %Inh [19]: 0%
- %Inh [20]: 0%
